# Test system: HepG2
# Assay: GSK_TCMDC: Percent inhibition of human HepG2 cell line. Test compounds present at 10uM.
# Format: functional
row,SMILES,Inhibition [%]
1,COc1ccccc1NS(=O)(=O)c1cc(C(=O)Nc2ccc(N3CCOCC3)c(S(=O)(=O)Nc3ccccc3Cl)c2)ccc1Cl,0
2,NC1CCN(c2cnn(Cc3cccc(NC(=O)Nc4ccc(-c5ccccc5)cc4)c3)c(=O)c2Cl)CC1.O=C(O)C(F)(F)F,5
3,O=c1sn(-c2csc3ccccc23)c2ccccc12,14
4,Cl.Cn1c(=O)n(C)c2cc(CNCCNc3ccnc4cc(Cl)ccc34)ccc21,17
5,CC(C)(C)CC(C)(C)c1ccc(O)c(C(=O)Nc2ccc([N+](=O)[O-])cc2)c1,80
6,Cc1ccc2nc(C)cc(Nc3ccccc3O)c2c1.Cl,0
7,O=C(NC1CCN(Cc2ccccc2O)C1)c1ccc(Cl)c(Cl)c1.O=C(O)C(F)(F)F (stereo unspecified),0
8,CN1CCN(C(=O)CN2CCC3(CCC2=O)NC(=O)c2ccccc2O3)CC1 (stereo unspecified),0
9,O.O=C1C([N+](=O)[O-])=C(O)c2c(F)cccc21,9
10,COC1(C)Oc2ccc3cccc([N+](=O)[O-])c3c2C1=O (stereo unspecified),3
11,O=C(c1ccc(-c2ccc(-c3nc4cc(C(F)(F)F)ccc4[nH]3)s2)cc1)N1CCN(CCc2ccccc2)CC1,23
12,O=C(Nc1ccc(Cl)c(-c2nc3ccccc3[nH]2)c1)c1ccc(-c2ccc(Cl)cc2)o1,16
13,COc1cc2nc(N3CCC(CNC(=O)c4ccc(-c5ccc(C(=O)N(C)C)cc5O)cc4)CC3)nc(N)c2cc1OC,2
14,O=C(NCCCN1CCC(N2CCCCC2)CC1)c1ccc2nc(N3CCCCC3)sc2c1,11
15,COc1cc(-c2nc(-c3ccc([N+](=O)[O-])cc3)c(-c3ccccc3)[nH]2)cc(OC)c1O,7
16,Oc1cc(Nc2ccnc3cc(-c4cccc(CN5CCCCC5)c4)ccc23)c(F)cc1Cl,21
17,CCCCCN1CCN(Cc2cccc(NC(=O)c3ccc(Cl)c(Cl)c3)c2)CC1.O=C(O)C(F)(F)F,24
18,CN(C)CCN(C)Cc1ccc(-c2ccc(NC(=O)c3cccc(Cl)c3)cc2)cc1.O=C(O)C(F)(F)F,50

row,SMILES,Inhibition [%]
1,COc1cc(F)c2ncc(C#N)c(CCN3CCC(NCc4ccc5c(c4)OCCO5)CC3)c2c1.Cl,5
2,COc1cccc(C(C)(C)NC[C@@H](O)[C@H](Cc2ccccc2)NC(=O)c2cc(C3CCCC3)cc(N3CCCCS3(=O)=O)c2F)c1.O=CO,16
3,CN(C)c1ccc(N2C(N)=NC(N)=NC23CCCC3)cc1.Cl,1
4,CCCCOP(=O)(COc1ccc(CCN(CC(O)COc2cccc3[nH]c4ccccc4c23)CC(O)COc2cccc3[nH]c4ccccc4c23)cc1)C1CCCCC1 (stereo unspecified),7
5,O=C(/C=C/c1ccc(Cl)c(Cl)c1)N1CCC(CCN2CCC(c3c[nH]c4ccncc34)CC2)CC1,13
6,Cc1cc(-c2cccc(CNC3CCN(C)CC3)c2)ccc1S(=O)(=O)NCCc1ccccn1.O=C(O)C(F)(F)F,22
7,COC(=O)c1cc2cccc(NC[C@@H](C)NC[C@H](O)c3cccc(Cl)c3)c2[nH]1,0
8,C[C@H](Cc1ccc(C[C@@H](C)NC[C@H](O)c2cccc(Cl)c2)cc1)NC[C@H](O)COc1ccccc1.Cl,99
9,CCOc1ccc(C(=O)N2CCOC(CCN3CCC4(CCc5ccccc54)CC3)(c3ccc(Cl)c(Cl)c3)C2)cc1 (stereo unspecified),25
10,COc1ccc(C=NN=c2c3ccccc3[nH]c3ccccc23)c2ccccc12,9
11,COc1ccccc1C1CC(c2ccccc2)=NN1C(=O)c1ccco1 (stereo unspecified),12
12,Cc1ccc(NC(=O)c2ccc3ncccc3c2)cc1OC1CCN(Cc2ccco2)C1.O=C(O)C(F)(F)F (stereo unspecified),9
13,NC1CCN(Cc2ccc(-c3cccc(-c4nc5cc(F)ccc5[nH]4)c3)cc2)C1.O=C(O)C(F)(F)F (stereo unspecified),47
14,O=C(Nc1cccc(F)c1)N[C@H]1CCN(CCCCCNC(=O)C2CC2c2ccc(Cl)c(Cl)c2)C1 (stereo partly specified),41
15,O=C(NC1CCCc2ccccc21)C1CCCN(C(=O)c2ccc(O)c(-c3ccc(Cl)c(Cl)c3)c2)C1 (stereo unspecified),0
16,C(=C(c1cccs1)c1cccs1)c1ccc(CNC2CCN(Cc3ccccc3)CC2)cc1.Cl,40
17,CCCc1cc(Cc2cnc(N)nc2N)cc(CC)c1O.Cl,56
18,O=C(NCc1ccc(C(=O)NC2CCCCC2)cc1)c1ccc(O)c(-c2ccc(Cl)c(Cl)c2)c1,5

# From ChEMBL document CHEMBL1157539, “Thousands of chemical starting points for antimalarial lead identification” (Nature, 2010)
